Structures are written as SMILES. This is part of a sample that, as a whole, favours compounds with a hit. Of some 83,000 tested, about 20% had one in any assay.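 Testing used 96-well plates and a 48-hour single-concentration exposure. Example: -40 means 40% of the starting cells died.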 Active and inactive are the calls of the source. How the source made its calls: active means growth percent below 10; inactive means the rest.

This is an account of results in PubChem BioAssay (NCI).

This assay relates to MDA-MB-435 melanoma. Put plainly: NCI-60 one-dose screen, 48 h (100 = growth as untreated, 0 = no growth, -100 = all killed). Conditions: 10 µM unless noted.
As to `CCOC(=O)C(N=Nc1ccc(S(=O)(=O)N=C(N)N)cc1)C(C)=O` (centres undefined), the growth was 105% (inactive). In the case of `CCOC(=O)/C=C/c1cccc2c1C(=O)NC(C)(c1cc3cc(Cl)ccc3oc1=O)N2` (centres undefined), the growth is 42.1% (inactive).

As for `C#CCOc1cc(N(CC)CC)ccc1C(C(=O)NC(C)(C)C)N(C(=O)C1CCc2cc(F)ccc2O1)c1ccc(Br)cc1` (centres undefined), the growth is 69.9% (inactive). The value for `CCCCCCCCc1ccc(C(=O)Nc2ccc(C)cc2C(=O)O)cc1C` was 105% (inactive). With `C#CCOc1cc(N(CC)CC)ccc1C(C(=O)NC(C)(C)C)N(C(=O)C1CCc2cc(F)ccc2O1)c1ccc(F)c(Cl)c1` (centres undefined), the growth is 65.7% (inactive). For the compound `CCOC(=O)C1=C(N)N(c2ccccc2)C2=C(C(=O)CC(C)(C)C2)C1c1ccc([N+](=O)[O-])cc1` (centres undefined), the growth was 102% (inactive). On to `C=C1CC[C@@H]2[C@]3(C)COC(c4ccccc4)O[C@@H]3CC[C@@]2(C)[C@@H]1C/C=C1/C(=O)OCC1OC(C)=O` (some centres undefined), for which the growth is -29.3% (active). With `C#C[C@]1(O)CC[C@H]2[C@@H]3CC=C4c5sc(-c6ccc([N+](=O)[O-])cc6)nc5CC[C@]4(C)[C@H]3CC[C@@]21C`, the growth was 26.7% (inactive).

Take `CN1CCN(/C(=N\c2sc(-c3ccccc3)nc2-c2ccccc2)c2ccccc2)CC1`: the growth was 79.7% (inactive).

Turning to `N=C1N=C(SCc2nc3ccccc3[nH]2)NC(=O)/C1=C/c1ccc(Cl)cc1`, the growth is 102% (inactive). `C/C(=N\N=C1/C(=O)Nc2ccc(Cl)cc21)c1ccc2c(c1)Nc1ccccc1S2`: the growth was -35.2% (active).

For `Cc1cccc(NC(=O)CN2CCN(c3ncnc4c3cnn4-c3ccccc3)CC2)c1`, the growth is 93.4% (inactive).

As to `CN(C)CCOc1ccc(C(=O)C2[C@H](c3ccc(Cl)cc3)[C@@H](c3ccccc3)NC23C(=O)Nc2ccccc23)cc1` (some centres undefined), the growth is 44.6% (inactive). For `COc1ccc2[nH]cc(-c3nnc(N)nc3-c3cn(C)c4ncc(Br)cc34)c2c1`, the growth was 81.9% (inactive).
